# Test results from PubChem BioAssay (NCI).
# Where “and” joins values, the source holds several entries; their conditions need not be identical. Equal values may be shown once. The panel holds about 83,000 compounds, 20% with a hit somewhere; the sample as a whole holds those more often.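 Growth was measured after 48 h exposure to one concentration of compound in 96-well plates. Values under 10 count as active.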 Calls of active or inactive are those of the source.
# System: MDA-MB-468 breast
# Assay: NCI-60 one-dose screen, 48 h (100 = growth as untreated, 0 = no growth, -100 = all killed)
# Details: 10 µM unless noted
row,Structure (SMILES),growth
1,O=C1C(Cl)=C(SC2=NCCN2)C(=O)c2ccccc21,0.366% (active)
2,COc1cc([C@@H]2c3cc4c(cc3C(OC3O[C@@H]5COC(C)O[C@H]5[C@H](O)[C@H]3O)C3COC(=O)[C@@H]32)OCO4)cc(OC)c1O (stereo not given in full),-31% (active)
3,Cn1cnc2c1c(=O)n(CCC(=O)Nc1ccc(F)cc1)c(=O)n2C,113% (inactive)
4,Nc1ccc(C(=O)CSc2nc3ccccc3[nH]2)cc1,93.2% (inactive)
5,CCCCNc1ccc2c3c1cccc3c(=O)n1c3ccccc3nc21,-12.2% (active)
6,COc1cc2cc(Oc3ccc(NC(=O)Nc4ccc(Cl)c(C(F)(F)F)c4)cc3)c(C)nc2cc1OCCN1CCCCC1,-72.3% (active)
7,COc1ccc(C(=O)NNc2nc(Cl)nc(N3CCN(C(c4ccccc4)c4ccccc4)CC3)n2)cc1,-31.9% (active)
8,Cc1ccc(NC(=O)C(Cl)Cl)cc1,90.9% (inactive)
9,COc1ccc(/C=c2\nc3n(-c4ccccc4)c4nc5c6c(sc5c(=N)n4n-3c2=O)CCCC6)cc1,90.1% (inactive)
10,CC1(C)Cc2c(sc3ncn4nc(-c5ccc(O)cc5)nc4c23)CO1,61.4% (inactive)
11,S=c1[nH]c2cc(Cl)ccc2s1,108% (inactive)
12,CC(C)n1cnc2c(=S)nc[nH]c21,104% (inactive)
13,CCc1c2cc(Cl)ccc2n2cc(Cc3ccccc3)[nH]c(=O)c12,115% (inactive)
14,NC(=O)N1N=C(c2ccc(Cl)cc2)CC1c1cn(-c2ccccc2)nc1-c1ccc(Cl)cc1 (stereo not given),69.1% (inactive)
15,CC(=O)Nc1ccc2c(c1)Cc1c(F)c(F)c(F)c(F)c1-2,82.5% (inactive)
16,CC(C)Sc1ncnc2nc[nH]c12,109% (inactive)
17,CCn1cc(/C=C2\Oc3cc(OCC#N)ccc3C2=O)c2cc(OC)ccc21,20% (inactive)
18,O=c1cc(Cc2ccc([N+](=O)[O-])cc2)[nH]c(=O)[nH]1,105% (inactive)
19,Cc1ccc(NC(=O)N/C(N)=N/c2nc(=O)c3ccccc3s2)cc1,89.9% (inactive)
20,CCc1nn2c(-c3ccccc3)c(-c3cc(OC)c(OC)c(OC)c3)nc2s1,66% (inactive)

row,Structure (SMILES),growth
1,N#CC(=S)Nc1ccc(Cl)c(Cl)c1,-5.08% (active)
2,C[n+]1ccc(CCc2c[nH]c3ccccc23)cc1,14.4% (inactive)
3,COc1cc(/C=C(/c2ccccc2)[N+](=O)[O-])c(OC)c2c1OCO2,-81.4% (active)
4,COc1cccc(Nc2nc(SC)nc(-c3cccc([N+](=O)[O-])c3)c2C#N)c1,81.2% (inactive)
5,Cc1cc(C)c(N)c(Br)c1,104% (inactive) and 107% (inactive)
6,O=c1c2cc(Cl)ccc2oc2ccc(OCCCCCN3CCCCC3)cc12,59.9% (inactive)
7,COc1cc(C2CC(c3cccc(Nc4ccncc4)c3)=NN2c2ccc(Cl)cc2)cc(OC)c1OC (stereo not given),10.3% (inactive)
8,O=C(CCCC(=O)Nc1ccc(-n2nnc3cc(Cl)c(Cl)cc32)cc1)Nc1ccc(-n2nnc3cc(Cl)c(Cl)cc32)cc1,18.9% (inactive)
9,Cn1cc(-c2csc(-c3c[nH]c4ccc(Br)cc34)n2)c2ccnc(Cl)c21,14% (inactive)
10,CCCNc1nc(N(C)O)nc(N(C)O)n1,21.5% (inactive)
11,NS(=O)(=O)c1ccc(NC2=C(Cl)C(=O)c3ccccc3C2=O)cc1,-67% (active)
12,CCNc1nc(C(F)(F)F)nc2c1sc(=S)n2-c1ccccc1,81.6% (inactive)
13,CCN(CC)CCNc1ccc(N=Nc2cnc3ccccc3c2)c2ccccc12,-64.5% (active)
14,N#Cc1c(-c2ccccc2)cc(-c2ccccc2)n(CCCC(=O)NO)c1=O,33.3% (inactive)
15,C[N+](C)(C)CCCCCCCCCC[N+](C)(C)C,79.6% (inactive)
16,Cc1ccc2c(c1)nc(C)n2-c1ncnc2c1CC(C)c1cc(O)ccc1N2C (stereo not given),10% (inactive)
17,NC(=O)C1(N2CCCCC2)CCN(CCCC(=O)c2ccc(F)cc2)CC1,-10.6% (active)
18,CCN(C(=O)c1cc2ncccc2[nH]1)[C@H]1CCC[C@@H](NCc2cccc(F)c2)C1,107% (inactive)
19,COc1cc(/C=N/NC(=O)c2cnn3c2NC(c2ccccc2)C3)ccc1OCc1ccccc1 (stereo not given),1.21% (active)
20,CN1CC(c2ccccc2)C(C(=O)c2ccc(Br)cc2)C12C(=O)Nc1ccccc12 (stereo not given),106% (inactive)
